High-throughput results: PubChem, Broad Institute
Compounds with a hit are over-represented: about 6.7% of the library has one in this group of screens.
Pf Dd2 growth – P. falciparum Dd2 growth inhibitors, primary screen, SYBR Green fluorescence, single dose replicates; hit rate 2.3% among 94,000; activity change, % at 10 µM; 72 h; active compounds read low; in the data active = activity change below about -80%; inconclusive = no clear call, values can overlap the other calls
C diff HTS – C. difficile growth inhibitors, primary screen, HTS | Clostridium difficile clinical isolate growth, OD600, 24 h; active compounds read low | growth activity, negative = inhibition, % at 16 µg/mL (by protocol) | AID 1259249, 2017 | hit rate 0.25% among 86,000;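 active = mean growth activity at or below -80% and every replicate also at or below -80%; inconclusive = mean at or below -80% but some replicate above -80%; inactive = mean growth activity above -80%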;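 also: 0% = DMSO wells and -100% = levofloxacin 16 µg/mL wells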
T cruzi growth-1 – T. cruzi intracellular proliferation inhibitors, primary screen, cell-based, beta-gal Tulahuen parasites, NIH3T3 host, luminescence; T. cruzi beta-gal in NIH3T3, GalScreen luminescence, 90 h; inhibition, % at 8.34 µM; hit rate 5.9% among 77,000; AID 624255, 2012;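 active = mean inhibition above about 93%, with at least 55% of replicates each passing it, limit read from the data, passing the limit was not always enough; inconclusive = only one of those two conditions holds; inactive = neither condition holds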
T cruzi growth-2 – T. cruzi intracellular proliferation inhibitors, confirmation, cell-based, NIH3T3 host, beta-gal parasite, luminescence, cherry-pick; AID 651739, 2012; hit rate 72% among 5,600; inhibition, % at 8.35 µM; T. cruzi beta-gal in NIH3T3, GalScreen luminescence, 90 h; shares compounds with T cruzi growth-1;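 active = mean replicate inhibition above about 95% and at least 55% of replicates individually reaching it, limit read from the data; inconclusive = only one of the two criteria is met; inactive = neither criterion is met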
T cruzi growth-3 – inhibitors of intracellular T. cruzi replication, confirmation, NIH3T3 host cells, beta-gal parasites, cherry-pick, set 2. T. cruzi beta-gal in NIH3T3, GalScreen luminescence, 90 h. AID 651740, 2012. inhibition, % at 2.09 µM. shares compounds with T cruzi growth-1. hit rate 21% among 5,600;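 active = mean inhibition above about 95%, with at least 55% of replicates also reaching it, limit read from the data; inconclusive = meets just one of the two conditions; inactive = meets neither condition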;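 also: plate controls were neutral control median for no effect and positive control median for full effect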
NIH3T3 tox – cytotoxicity in mouse NIH/3T3 fibroblasts, confirmation, cytotoxicity control for T. cruzi proliferation inhibitor project, cell-based, cherry-pick, single point. AID 651742, 2012. hit rate 14% among 5,600. cytotoxicity (signal decrease), % at 8.35 µM. shares compounds with T cruzi growth-1. NIH/3T3 viability, CellTiter-Glo ATP luminescence, 90 h;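 active = mean signal decrease across replicates above about 35% based on untreated-well scatter, with enough replicates individually passing, limit read from the data; inconclusive = no rule stated though some were filed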;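 also: 0% = median of neutral control wells and 100% = median of positive control wells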
NIH3T3 tox 2 – NIH/3T3 fibroblast cytotoxicity, confirmation, cytotoxicity control, cell-based, cherry-pick, single point, set 2. shares compounds with T cruzi growth-1. NIH/3T3 viability, CellTiter-Glo ATP luminescence, 90 h. inhibition, % at 24.9 µM. hit rate 56% among 5,600. AID 651744, 2012;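 active = mean loss of cell viability signal at or above a set limit, and enough replicates individually reaching it; inconclusive = meets only the mean limit or only the replicate share; inactive = meets neither condition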;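 also: 0% = median of neutral control wells and 100% = median of positive control wells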
Active calls of the source: *; ? = inconclusive; . = no result given.

SMILES	Pf Dd2 growth	C diff HTS	T cruzi growth-1	T cruzi growth-2	T cruzi growth-3	NIH3T3 tox	NIH3T3 tox 2
CCC(=O)N1C[C@H](C)[C@@H](OC)CN(C)C(=O)c2ccc(NC(=O)Nc3cccc(F)c3)cc2OC[C@H]1C	-1.7	-7.5	-43.0	.	.	.	.
CO[C@@H]1CN(C)C(=O)c2cc(NC(=O)NC3CCCC3)ccc2OC[C@@H](C)N(CC2CC2)C[C@@H]1C	28.5	10.3	.	.	.	.	.
C[C@H](CO)N1C[C@H](C)[C@H](CN(C)C(=O)Nc2ccccc2)OCCCC[C@H](C)Oc2ccc(NC(=O)Nc3ccccc3)cc2C1=O	-12.5	-4.8	66.9	.	.	.	.
C[C@@H]1CCCCO[C@H](CN(C)S(=O)(=O)c2cccs2)[C@@H](C)CN([C@H](C)CO)C(=O)c2cc(NS(=O)(=O)c3ccc(Cl)cc3)ccc2O1	-11.6	3.4	65.6	.	.	.	.
O=C(N[C@@H]1CC[C@@H](CCNC(=O)C2CCCCC2)O[C@H]1CO)c1ccccn1	-12.8	.	29.2	.	.	.	.
O=C(c1cccc(F)c1)N1CCCCN2[C@H](CO)[C@@H](c3ccc(-c4ccncc4)cc3)[C@H]2C1	17.4	-4.5	67.1	.	.	.	.
C[C@H]1CN([C@@H](C)CO)S(=O)(=O)c2ccc(C3=CCCC3)cc2O[C@@H]1CN(C)S(=O)(=O)c1ccc(F)cc1	-41.8	7.7	123.1*	96.8*	101.0*	44.7*	10.0
C[C@@H]1CCCCO[C@@H](CN(C)C(=O)C2CCCCC2)[C@H](C)CN([C@H](C)CO)C(=O)c2cc(NS(=O)(=O)c3ccc(Cl)cc3)ccc2O1	-14.2	5.2	?	110.3*	87.7	-1.8	99.6*
O=C(C[C@@H]1CC[C@@H](NC(=O)Nc2ccc3c(c2)OCO3)[C@H](CO)O1)NCc1ccccc1	-1.6	1.9	-80.9	.	.	.	.
COc1ccc(S(=O)(=O)N(C)C[C@@H]2Oc3ncc(C#Cc4ccc(C(F)(F)F)cc4)cc3C(=O)N([C@H](C)CO)C[C@@H]2C)cc1	-73.5	-1.6	15.9	.	.	.	.
COCC(=O)N1CC2(C1)CN(C(=O)CN1CCOCC1)[C@H](CO)c1c2c2ccc(OC)cc2n1C	-73.1	-0.4	.	.	.	.	.
Cc1ccccc1-c1ccc([C@H]2[C@H](CO)N3C(=O)CN(C(=O)NC4CCCC4)C[C@@H]23)cc1	-31.6	41.8	.	.	.	.	.
COc1ccc(S(=O)(=O)Nc2ccc3c(c2)C(=O)N([C@H](C)CO)C[C@H](C)[C@H](CN(C)C(=O)Nc2ccccc2)OCCCC[C@H](C)O3)cc1	-46.5	-0.4	98.8*	108.1*	37.5	-17.7	-19.1
CN1c2ccc(-c3ccccc3)cc2[C@@H]2[C@@H](CCN2C(=O)c2ccc3c(c2)OCO3)[C@H]1CO	5.7	-11.3	105.9*	104.6*	108.4*	8.8	30.3*
C[C@H]1CN([C@@H](C)CO)S(=O)(=O)c2ccc(-c3cccc(F)c3)cc2O[C@H]1CN(C)S(=O)(=O)c1ccc(F)cc1	-54.4	6.8	118.3*	99.2*	107.6*	25.9	52.2*
C[C@@H]1CN([C@@H](C)CO)C(=O)c2cccc(NC(=O)c3ccncc3)c2O[C@H]1CN(C)Cc1ccc(Cl)c(Cl)c1	-26.7	-3.7	94.9	.	.	.	.
COc1cccc(-c2ccc([C@H]3[C@H](CO)N4CCCCN(C(=O)NC(C)C)C[C@@H]34)cc2)c1	22.5	-12.5	108.2*	109.7*	81.1	37.1*	31.2*
O=C(c1cccc(F)c1)N1CC[C@H]2[C@H](CO)Nc3ccc(C#Cc4ccccc4)cc3[C@H]21	-52.9	-0.2	.	.	.	.	.
C[C@@H]1CCCCO[C@H](CN(C)C(=O)Nc2ccc(F)cc2)[C@H](C)CN([C@H](C)CO)C(=O)c2cc(NS(=O)(=O)c3cn(C)cn3)ccc2O1	-24.6	1.3	-37.3	.	.	.	.
C[C@@H]1CCCCO[C@H](CN(C)S(=O)(=O)c2ccc(F)cc2)[C@H](C)CN([C@@H](C)CO)C(=O)c2cc(NS(=O)(=O)c3ccc(F)cc3)ccc2O1	-59.6	12.3	109.6*	112.9*	80.7	2.4	4.0
